According to PubChem BioAssay AID977607 (Broad Institute, 2014):
The campaign covered roughly 1,500 compounds. About 460 (31%) were called active. Another 1% or so got no clear call; they are omitted.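 The calls were made as follows: active = curve reaches 40% activation over neutral controls at an AC40 no higher than the top valid tested concentration; inconclusive = no clear call, values can overlap the other calls; inactive = signal moving opposite to the expected increase, and the rest.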 Not all results are given here. Results with a measured potency or affinity are listed apart.

experiment: activators of glucose-dependent insulin secretion, dose response, cell-based, INS-1E, Gaussia luciferase, luminescence, cherry-pick, set 2 (AID 977607); conditions: INS-1E GLuc insulin secretion reporter, 2-3 h, active compounds read high; at 35 µM, 100% = signal doubled over neutral wells unless noted;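 also: 0% = median of the plate neutral control wells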

Max activation, inactive:
COc1ccc(CCNC(=O)CCn2c(=O)c3ccccc3n(CC(=O)NCC3CCCO3)c2=O)cc1OC (stereo unspecified) 20.3% [at 0.135 µM, 100% = signal doubled over neutral wells], CCN(CC)C(=O)Cn1c(=O)oc2ccccc21 -21.2%, Cc1nccn1-c1ncnc2sc3c(c12)CCCC3 -26.7% [at 0.046 µM, 100% = signal doubled over neutral wells], CCOC(=O)N1CCN(C(=O)COc2ccccc2OC)CC1 19.9% [at 11 µM, 100% = signal doubled over neutral wells], COc1ccc(/C=N/NS(=O)(=O)c2ccccc2)cc1OC 16.8%, COc1ccc(/C=N/NC(=O)CN(C2=NS(=O)(=O)c3ccccc32)c2ccccc2)cc1OC 23.5%, C=CCc1ccc(OCCOc2ccc(/C=N/n3cnnc3)cc2OCC)c(OC)c1 -24.1% [at 0.046 µM, 100% = signal doubled over neutral wells], Cc1cc(C)c2c(C)nn(C3CCCCC3)c2n1 20.5%, CSc1ccc(C(=O)C2CCCN(C(=O)c3ccc4c(c3)no[n+]4[O-])C2)cc1 (stereo unspecified) -36.5%, C=CCn1cnc2scc(-c3ccc(OC)cc3)c2c1=O -14.9% [at 1.2 µM, 100% = signal doubled over neutral wells], CCOc1ccc(-c2nc(CSc3nnc(N)s3)cs2)cc1OC 23.2%, COc1ccc(-c2nc(C(=O)O)cs2)cc1OC 28.2% [at 0.42 µM, 100% = signal doubled over neutral wells], COc1ccc(C(=O)O/N=C(\N)c2ccc(OC)c(OC)c2)cc1 -23.3% [at 0.135 µM, 100% = signal doubled over neutral wells], COc1ccc(CC(=O)O/N=C(\N)c2ccccc2)cc1OC -13.5% [at 0.005 µM, 100% = signal doubled over neutral wells], COc1ccc(OCC(=O)NNC(=O)Cn2c(=O)cnc3ccccc32)cc1 -15.3% [at 1.2 µM, 100% = signal doubled over neutral wells], CC(=O)NCCc1nc2ccccc2n1CCOc1cccc(C)c1 -27.1%, O=C(c1ccccc1)c1ccc2ccccc2n1 -22.9% [at 0.0016 µM, 100% = signal doubled over neutral wells], O=C(Nc1ccccc1Oc1ccsc1C(=O)O)c1ccccc1F 23.2% [at 0.42 µM, 100% = signal doubled over neutral wells], Cc1cc(C)cc(C(=O)NC(=S)Nc2ccc(-c3cc4ccccc4oc3=O)cc2)c1 14.9%, O=C(NCC1CCCO1)C1CCC(N2C(=O)c3ccccc3C2=O)CC1 (stereo unspecified) 17.8% [at 11 µM, 100% = signal doubled over neutral wells], CC1CCN(C(=O)c2cccc(S(=O)(=O)N3CCN(c4ccccc4)CC3)c2)CC1 35.2% [at 0.0016 µM, 100% = signal doubled over neutral wells], CN1CCN(NC(=O)c2cccc(S(=O)(=O)N3CCCCCC3)c2)CC1 33% [at 1.2 µM, 100% = signal doubled over neutral wells], CN(Cc1ccccc1)C(=S)NC(=O)c1ccc(-c2ccccc2)cc1 -29.1% [at 3.8 µM, 100% = signal doubled over neutral wells], COc1cc(NC(=O)c2c(-c3ccccc3Cl)noc2C)c2ncccc2c1 -28.8% [at 11 µM, 100% = signal doubled over neutral wells], Cc1cccnc1NC(=O)c1ccc(S(=O)(=O)N2CCCCC2)cc1 -21.1% [at 3.8 µM, 100% = signal doubled over neutral wells], CC1CC(C)CN(CC(O)COCc2ccccc2F)C1 (stereo unspecified) -21.2% [at 0.0016 µM, 100% = signal doubled over neutral wells], COc1ccc(OC)c(N(CC(=O)NN=C2CCN(C)CC2)S(=O)(=O)c2ccccc2)c1 -25.4% [at 0.135 µM, 100% = signal doubled over neutral wells], CC(NC(=O)C1CCCN1S(=O)(=O)c1ccc2c(c1)n(C)c(=O)c(=O)n2C)c1ccccc1 (stereo unspecified) -14.2% [at 0.015 µM, 100% = signal doubled over neutral wells], c1cc2c(cc1CN1CCN(C3CCCCCC3)CC1)OCO2 -12.6% [at 0.135 µM, 100% = signal doubled over neutral wells], Cc1cc(S(=O)(=O)NCc2cccnc2)ccc1F -23% [at 3.8 µM, 100% = signal doubled over neutral wells], COC(=O)c1sc2ccccc2c1NC(=O)c1cccs1 -14.7% [at 0.046 µM, 100% = signal doubled over neutral wells], O=C(Nc1nonc1NC(=O)c1cccs1)c1cccs1 -48.2%, Cc1ccc(NC(=O)c2cccs2)cc1NC(=O)c1ccccc1Cl 18.8% [at 1.2 µM, 100% = signal doubled over neutral wells], Cc1cc(C)nc(NC(=O)c2ccc(Cl)cc2Cl)n1 -21.7% [at 0.135 µM, 100% = signal doubled over neutral wells], CCCCNC(=O)c1ccccc1NC(=O)C1=C(C)OCCS1 -8.81% [at 0.005 µM, 100% = signal doubled over neutral wells], CCOC(=O)c1nc(NCc2cccnc2)c2ccccc2n1 -21% [at 1.2 µM, 100% = signal doubled over neutral wells]
